CHT inh: human CHT choline transport inhibition; CHT-expressing cells, membrane potential dye, choline response; stronger effect = lower value; B-score at 10 µM; actives 0.86% (n = 310,000);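 active = B-score over 3 SD under the library average, and starting fluorescence ratio not unusually high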;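 also: choline stimulus applied at its EC90 after an EC20 pre-addition; B-score computed on integrated fluorescence ratio after choline addition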
TMEM16A act: activates or potentiates the mouse TMEM16A chloride channel; B-score at 10 µM; actives 0.3% (n = 340,000); HEK293 TMEM16A/YFP-H148Q/I152L, iodide quench fluorescence; stronger effect = lower value;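 active = fluorescence-ratio B-score plate-corrected deviation score at least 3 library SD below zero, with starting fluorescence score within 5 deviations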;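 also: channel opened by trigger with iodide after compound preincubation; score built on the fluorescence ratio of max minus min over baseline; more negative score means more quench and so TMEM16A activation or potentiation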
Target sequence (Q8BHY3 whole entry, looked up): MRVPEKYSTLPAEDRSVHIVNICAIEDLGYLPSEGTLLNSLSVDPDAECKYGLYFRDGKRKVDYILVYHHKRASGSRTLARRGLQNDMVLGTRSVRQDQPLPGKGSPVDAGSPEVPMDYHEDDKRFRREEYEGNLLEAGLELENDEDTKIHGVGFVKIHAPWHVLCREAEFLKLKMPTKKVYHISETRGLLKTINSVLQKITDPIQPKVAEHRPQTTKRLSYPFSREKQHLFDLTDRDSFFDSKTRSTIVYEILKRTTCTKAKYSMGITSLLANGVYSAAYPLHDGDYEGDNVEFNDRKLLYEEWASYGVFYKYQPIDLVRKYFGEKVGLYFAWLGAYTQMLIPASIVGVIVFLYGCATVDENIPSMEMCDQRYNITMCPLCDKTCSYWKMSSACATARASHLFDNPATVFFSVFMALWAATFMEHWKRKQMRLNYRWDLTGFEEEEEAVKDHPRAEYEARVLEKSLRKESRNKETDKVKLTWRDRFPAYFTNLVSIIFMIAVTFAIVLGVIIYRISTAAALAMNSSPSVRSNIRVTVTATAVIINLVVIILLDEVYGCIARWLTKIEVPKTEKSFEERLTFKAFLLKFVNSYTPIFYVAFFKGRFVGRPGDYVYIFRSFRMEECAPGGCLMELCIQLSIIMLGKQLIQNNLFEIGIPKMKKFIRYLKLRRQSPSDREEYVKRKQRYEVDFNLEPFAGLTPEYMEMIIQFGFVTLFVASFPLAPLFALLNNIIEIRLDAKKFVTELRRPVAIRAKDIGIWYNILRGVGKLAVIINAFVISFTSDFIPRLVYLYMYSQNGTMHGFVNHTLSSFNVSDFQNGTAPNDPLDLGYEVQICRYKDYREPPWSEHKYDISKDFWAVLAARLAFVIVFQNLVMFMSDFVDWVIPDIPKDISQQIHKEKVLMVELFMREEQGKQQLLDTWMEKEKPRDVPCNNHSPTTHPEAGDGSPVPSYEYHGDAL
TMEM16A inh: blocks the mouse calcium-activated chloride channel TMEM16A | Q8BHY3 | HEK293 TMEM16A/YFP iodide influx fluorescence, ionomycin | normalized B-score (activity score, 25-100; higher = stronger inhibition) at 10 µM | actives 1.2% (n = 310,000) | AID 588511;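 active = ratio plate-corrected score three or more library SD toward inhibition, starting fluorescence score within five deviations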;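 also: score derived from kinetic fluorescence span divided by baseline fluorescence per well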
CHT allo act: allosteric activators of human choline transporter CHT; Q9GZV3; CHT-expressing cells, membrane potential dye, choline EC20; stronger effect = higher value; LV-AA mutant CHT in HEK293 cells; B-score at 10 µM; actives 0.49% (n = 310,000); AID 488977;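 active = initial fluorescence not abnormally high and integrated response B-score, plate-corrected, over 3 SD above library mean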
PHOSPHO1 block: PHOSPHO1 (human) inhibition; inhibition, % at 13.3 µM; recombinant PHOSPHO1, absorbance phosphatase assay; actives 1.1% (n = 290,000); in the data active = inhibition above about 60%
HDAC3 inhib: inhibitors of human histone deacetylase 3. actives 0.15% (n = 320,000). AID 2718. inhibition, % at 8.3 µM. recombinant HDAC3, fluorogenic peptide/trypsin coupled, fluorescence; in the data active = inhibition above about 26%, passing the limit was not always enough
TMEM16A reconf: TMEM16A (mouse) chloride channel inhibition, re-confirmation | actives 39% (n = 2,300) | inhibition, % at 10 µM | HEK293 TMEM16A/YFP-H148Q, iodide quench fluorescence; ionomycin added to raise cell calcium | AID 652189 | shares compounds with TMEM16A inh;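 active = mean duplicate percent inhibition, scaled so buffer wells are 0 and the reference blocker 100, over three buffer SD above buffer mean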
TMEM16A Ca cntr: counter-screen for TMEM16A inhibitors: effect on calcium mobilization. AID 652231. shares compounds with TMEM16A inh. calcium response (% of ionomycin), % at 10 µM. actives 2% (n = 2,300). TMEM16A/YFP HEK293, Fluo4 calcium mobilization;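 active = duplicate-averaged calcium signal over 20% of the ionomycin maximum, relative to buffer baseline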;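 also: each well's signal is peak minus trough fluorescence divided by its pre-addition baseline; 0% = buffer wells and 100% = ionomycin wells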
YFP-HEK293 quench: acts in parental YFP-HEK293 cells lacking TMEM16A, counter-screen; shares compounds with TMEM16A inh; iodide YFP quench, ionomycin; YFP ratio F(max-min)/F0 at 10 µM; 2,300 tested, under 10 active;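 active = yellow fluorescent protein signal ratio exceeding the buffer control mean by over 5 SD of those controls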;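 also: ratio is mean of duplicate wells from kinetic YFP trace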
ClC-1 inh: rat ClC-1 inhibition, TMEM16A specificity screen; shares compounds with TMEM16A inh; CHO ClC-1-YFP, iodide influx fluorescence quench; iodide control reads 0, buffer control 100; ratio percent, % at 10 µM; 2,300 tested, under 10 active; AID 652236;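 active = duplicate-mean ratio percent above the mean of iodide-only control wells, which defines zero, plus 5 of their SD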;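 also: higher percent means stronger block of ClC-1 iodide influx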
An asterisk follows results filed as active; i = inactive; . = not tested or not shown. Sampled rows, rich in hits. Any-hit rate of the full collection: about 3.2%.

SMILES | CHT inh | TMEM16A act | TMEM16A inh | CHT allo act | PHOSPHO1 block | HDAC3 inhib | TMEM16A reconf | TMEM16A Ca cntr | YFP-HEK293 quench | ClC-1 inh
CC(OC(=O)C1CCN(S(=O)(=O)c2ccc(Cl)cc2)CC1)C(=O)N1CCc2ccccc21 (centres undefined) | i | i | i | i | -29 | 2 | . | . | . | .
Cc1cc2c(NS(=O)(=O)c3ccc(F)cc3)cccc2nn1 | i | i | i | i | 16 | -1 | . | . | . | .
N#Cc1nc(COc2cccc(Cl)c2)oc1NCc1ccco1 | i | i | i | i | 0 | 0 | i | i | -1.3 | -6
CC(=O)c1cccc(S(=O)(=O)N2CCC(C(=O)OC3CCOC3=O)CC2)c1 (centres undefined) | . | i | . | . | . | -1 | . | . | . | .
CN(c1ccccc1)S(=O)(=O)c1ccc(C(=O)N2CCCC2)cc1 | . | i | . | . | . | -4 | . | . | . | .
Cc1c(C(=O)Nc2nonc2-c2ccc(F)cc2)oc2ccc(F)cc12 | i | i | 25* | i | 3 | 1 | 40%* | i | -0.88 | -16
O=C(O)c1cc(NS(=O)(=O)c2cccs2)cc(NS(=O)(=O)c2cccs2)c1 | . | i | . | . | . | -2 | . | . | . | .
Cc1ccc2nc(C)c(CN3CCN(c4ccc([N+](=O)[O-])cc4Cl)CC3)n2c1 | i | i | 25* | i | 19 | 7 | 18%* | i | -0.9 | -14
Nc1ccc(CCS(N)(=O)=O)cc1 | i | i | 25* | i | -1 | -1 | i | i | -0.89 | -2
NC(=O)[C@@H]1CCCN1Cc1nc(-c2ccc(C(F)(F)F)cc2)no1 | i | i | i | i | 12 | -5 | . | . | . | .
O=S(=O)(Nc1nc(-c2ccccc2)cs1)c1cc(Cl)ccc1Cl | i | i | 25* | i | 29 | -1 | 24%* | i | -1.1 | -10
Cc1nn(C)cc1/C=C(/C#N)C(N)=O | i | i | i | i | 7 | 4 | . | . | . | .
Cc1cc(S(=O)(=O)N2CCN(Cc3ccc4c(c3)OCO4)CC2)cc(C)c1N1CCCC1=O | i | i | 100* | i | -6 | 6 | 33%* | i | -1.1 | -14
CCOC(=O)c1ccc(NC(=O)CSc2ccc(-c3cccnc3)nn2)cc1 | i | i | 25* | i | 1 | -8 | i | i | -1.1 | -5
COc1cccc(-c2nc(N3CC(C)CC(C)C3)c3ccccc3n2)c1O (centres undefined) | . | i | . | . | 8 | . | . | . | . | .
CC(=O)c1ccc(S(=O)(=O)N2CCN(C(=O)c3cccc(S(=O)(=O)N4CC(C)OC(C)C4)c3)CC2)cc1 (centres undefined) | . | i | . | . | . | . | . | . | . | .
CCOc1ccc(NC(=O)COc2coc(CN3CCc4ccccc4C3)cc2=O)cc1 | i | i | i | i | . | 3 | . | . | . | .
Cc1cccc(CCNC(=O)c2cc(=O)[nH]c3ccc(Br)cc23)c1 | i | . | i | i | -12 | 16 | . | . | . | .
CCOc1ccc2c(c1)C(C)=CC(C)(C)N2S(=O)(=O)c1ccc(C)cc1 | . | i | . | . | 15 | . | . | . | . | .
Cc1ccc(OCCSc2ncnc3nc[nH]c23)cc1 | i | i | 25* | i | -2 | 1 | i | i | -1.1 | -12
Cc1ccc(NC(=O)N2CCCC(C(=O)O)C2)cc1 (centres undefined) | i | i | i | i | 24 | 0 | . | . | . | .
CC1CCCCC1NC(=O)c1ccc(S(=O)(=O)NNC(=O)c2ccncc2)cc1 (centres undefined) | i | i | i | i | 43 | -2 | . | . | . | .
COc1ccc(-c2nc(CSCC(=O)NCc3ccc4c(c3)OCO4)c(C)o2)cc1OC | i | i | i | i | -37 | 3 | . | . | . | .
CCCCOC(=O)c1ccc(NC(=O)COC(=O)C2CSC3(C)CCC(=O)N23)cc1 (centres undefined) | i | i | 25* | i | . | 4 | 30%* | i | -0.95 | -4
COc1ccc(CNCCC2(O)CC(C)N(C)CC2C)cc1OC (centres undefined) | i | i | i | i | 40 | 1 | . | . | . | .
SMILES | CHT inh | TMEM16A act | TMEM16A inh | CHT allo act | PHOSPHO1 block | HDAC3 inhib | TMEM16A reconf | TMEM16A Ca cntr | YFP-HEK293 quench | ClC-1 inh
Cc1cc(Cl)ccc1OCCCC(=O)Nc1cccnc1 | i | i | 25* | i | -19 | 1 | 22%* | i | -0.86 | -2
CC(C)CSc1nc(N2CCOCC2)c2c(c1C#N)CC(C)(C)SC2 | i | i | i | i | -10 | -3 | 22%* | i | -0.89 | 0
CN1CCN(c2nc(-c3ccc(Cl)c(Cl)c3)nc3ccccc23)CC1 | i | i | i | i | 9 | -3 | . | . | . | .
COc1ccc(Br)cc1/C=C/C(=O)NC(=S)Nc1ccc(Cl)c(C(=O)O)c1 | i | i | i | i | 30 | 3 | . | . | . | .
COc1cc2nc(N3CCNCC3)nc(N)c2cc1OC | -8.3* | i | 100* | i | 41 | -27 | i | i | -0.73 | -4
Cc1nc(CNC(=O)CC2C(=O)NCCN2Cc2ccoc2)nc2c1CCCC2 (centres undefined) | i | i | i | i | 12 | -4 | . | . | . | .
CN(C)S(=O)(=O)c1cc(NC(=O)COC(=O)Cc2cccc3ccccc23)ccc1Cl | i | i | 25* | i | -28 | 9 | i | i | -0.94 | -4
CC1CC(C)CN(Cc2nc3c(c(=O)n(C)c(=O)n3C)n2CCN2CCOCC2)C1 (centres undefined) | i | i | 100* | i | 19 | -2 | i | i | -1.2 | -4
O=C(Nc1ccccc1OC(=O)c1ccc(Cl)cc1)c1ccc(Cl)cc1 | i | i | i | i | 11 | 10 | . | . | . | .
CCCN(CCC)C(=O)Cn1c(=O)c2sccc2n2c(=S)sc(-c3ccccc3)c12 | i | i | i | i | -40 | 5 | . | . | . | .

Bioassay records from PubChem.
